# “And” between values parts separate entries of the source, which are not always exact repeats. Equal values may be shown once. A structure can be active in one record and inactive in another. The source made the active and inactive calls.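 How the source made its calls, unless noted: active means inhibition at or above 50% relative to wild type and mutant plate controls; inactive means inhibition below 50%.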
# What was measured:
# [1] = inhibitors of TNFa-induced NFkB p65 translocation, primary screen, imaging, HUVEC, MLSMR starter and 10KST1 sets (AID 438;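 active means inhibition above 20% together with a positive visual image hit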;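 further: compound added about 3h40 before a 20 min TNFalpha stimulation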;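 on inhibition: signal is the nuclear over cytoplasmic p65 intensity ratio per well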); conditions: HUVEC TNFa-induced p65 nuclear translocation; cell count: measured here: nuclei count (cytotoxicity indicator), at 2.08 µM; inhibition: at 2 µM, stronger effect = higher value, 0% TNFa-plus-vehicle, 100% no-TNFa wells
# [2] = reduction of polyQ htt aggregates in cells – imaging, exon1htt(103Q)mCFP cells, high-content imaging, primary screen (AID 483;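 active means visual image review flags a hit and inhibition of aggregation exceeds 20%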;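 further: compound exposure lasted 3 days before fixation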;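 on nuclei count: percent of the per-plate median nuclei count of sample wells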); conditions: exon1htt(103Q)mCFP cell line, aggregate imaging, at 2 µM; inhibition of aggregation: stronger effect = higher value; nuclei count: measured here: cell count, toxicity
# [3] = endothelial E-selectin expression blockers – imaging, HUVEC, immunofluorescence, MLSMR starter and 10KST1 sets, primary screen (AID 487;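 active means visually confirmed hit in the image check and inhibition above 20%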;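 on inhibition: signal is fraction of cell area covered by stained E-selectin grains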;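 on nuclei count: 100% = median nuclei count of all wells on the same plate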); conditions: HUVEC TNFalpha-induced E-selectin immunofluorescence imaging, at 2 µM; inhibition: stronger effect = higher value; nuclei count: measured here: cell number, toxicity
# [4] = Primary imaging screen for DUSP6 inhibitors that restore phospho-Erk in transfected HeLa cells, chemical complementation (AID 609;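 active means compounds giving at least 50% inhibition in the cell-based MKP-3 phosphatase rescue imaging test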;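 on inhibition: phospho-Erk level distribution per well compared with pooled transfected vehicle control wells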); conditions: HeLa MKP-3 transfected, phospho-Erk imaging KS statistic, at 10 µM, cells stimulated with TPA for 15 min
# [5] = target: Dual specificity protein phosphatase 6 (Homo sapiens) (UniProt Q16828); test: as above; conditions: HeLa MKP-3 transfected, phospho-Erk imaging KS statistic; at 10 µM; stronger effect = higher value; cells stimulated with TPA for 15 min
# [6] = target: Voltage-gated potassium channel subunit beta-2 (Rattus norvegicus) (UniProt P62483); test: inhibitors of rat Kvbeta2 reductase activity – biochemical, NADPH fluorescence, primary screen (AID 622;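 active means fluorescence slope higher than the sample average by over 3 SD, cut at about -0.22 in these data, passing the limit was not always enough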;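 further: slope of raw intensity against log time taken from 70 to 1610 s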); conditions: recombinant KvBeta, 4-cyanobenzaldehyde reduction, at 10 µM, stronger effect = higher value
# [7] = target: Voltage-gated potassium channel subunit beta-2 (Rattus norvegicus) (UniProt P62483); test: enhancers of rat Kvbeta2 NADPH turnover – biochemical, NADPH fluorescence, primary screen (AID 623;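 active means NADPH fluorescence slope more negative than the mean of all samples by about 3 SD, 99.7% confidence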;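 further: fluorescence intensity change per second fitted from 20 to 320 s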); conditions: Recombinant KvBeta, NADPH fluorescence decrease slope, 10 min; at 10 µM; stronger effect = lower value
# [8] = target: Alpha-2C adrenergic receptor (Homo sapiens) (UniProt P18825); test: compounds altering alpha2C-coupled GIRK flux – cell-based, HEK293 alpha2C/GIRK1/2, thallium flux, primary screen (AID 624;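 active means fluorescence slope after compound addition differing from the mean of all screened samples at 99.7% confidence, in either direction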;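 further: slope of fluorescence ratio to pre-addition baseline per second over 15 to 24 s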); conditions: thallium flux BTC fluorescence, at 10 µM, actives lie on both sides
# [9] = inhibitors of larval lipid processing in zebrafish, primary screen, whole organism, PED6 fluorescence, gall bladder and intestine (AID 686;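 active means a full or partial loss of lipid-probe fluorescence in the fish gall bladder, intestine or both, judged by eye; inactive means no fluorescence loss, or compound toxic to the fish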;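 further: larvae 5 to 7 days old with five fish per well; signal comes from phospholipase A2 cleavage of quenched PED6 carried via bile; overnight exposure to compound and PED6 before scoring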); conditions: Zebrafish larvae PED6 lipid processing, fluorescence scoring; screened at 20 µM (by protocol)
# [10] = loss of swimming-algae plug formation – whole organism, Chlamydomonas reinhardtii, WT vs cilia-less mutant, absorbance, 96-well, primary screen (AID 463189); conditions: Chlamydomonas reinhardtii gravitaxis, OD600 absorbance, 2 days; at 10 µM; stronger effect = higher value;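 further: 0% = wild type cc124 cells in DMSO and 100% = ciliumless bld1 mutant cells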
# [11] = blockers of RIG-like receptor reporter activation – cell-based, Sendai virus stimulus, luciferase, 10K MLSCN set, TLR/RLR signaling modifier project, primary screen (AID 602276;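 active means inhibition at or above 50% at 10 µM; inactive means inhibition below 50%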;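 further: firefly luciferase from ISG56 promoter only with Renilla not read in this screen; 0% = Sendai virus plus DMSO and 100% = medium plus DMSO without virus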); conditions: HEK293 RL24 IRF3 luciferase reporter, at 10 µM, stronger effect = higher value
# [12] = TLR3 IRF3 reporter activation blockers – cell-based, poly I:C stimulus, luciferase, 10K MLSCN set, primary screen (AID 602277;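 active means inhibition of the reporter signal at or above 50%; inactive means inhibition below 50%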); conditions: HEK293-TLR3 RL24 IRF3 luciferase reporter, at 10 µM, stronger effect = higher value
# [13] = measured here: cell density z-score
# [14] = measured here: nuclear c-Myc green intensity z-score
# [15] = measured here: nuclear pErk red intensity z-score, stronger effect = higher value
# Chain of Alpha-2C adrenergic receptor (Homo sapiens) (P18825 whole entry, looked up): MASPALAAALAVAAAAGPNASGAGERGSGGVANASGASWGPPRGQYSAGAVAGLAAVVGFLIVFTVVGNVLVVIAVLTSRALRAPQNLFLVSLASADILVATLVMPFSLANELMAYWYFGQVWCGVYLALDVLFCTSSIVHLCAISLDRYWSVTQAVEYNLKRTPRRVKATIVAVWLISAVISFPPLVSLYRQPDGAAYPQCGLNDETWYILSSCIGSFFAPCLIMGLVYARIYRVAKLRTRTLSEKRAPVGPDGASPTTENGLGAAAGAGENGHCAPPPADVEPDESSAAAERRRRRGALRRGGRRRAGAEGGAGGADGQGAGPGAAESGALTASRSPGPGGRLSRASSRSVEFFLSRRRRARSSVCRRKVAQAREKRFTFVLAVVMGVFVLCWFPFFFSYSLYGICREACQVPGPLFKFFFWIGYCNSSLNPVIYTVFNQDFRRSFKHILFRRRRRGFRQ
# Chain of Dual specificity protein phosphatase 6 (Homo sapiens) (Q16828 whole entry, looked up): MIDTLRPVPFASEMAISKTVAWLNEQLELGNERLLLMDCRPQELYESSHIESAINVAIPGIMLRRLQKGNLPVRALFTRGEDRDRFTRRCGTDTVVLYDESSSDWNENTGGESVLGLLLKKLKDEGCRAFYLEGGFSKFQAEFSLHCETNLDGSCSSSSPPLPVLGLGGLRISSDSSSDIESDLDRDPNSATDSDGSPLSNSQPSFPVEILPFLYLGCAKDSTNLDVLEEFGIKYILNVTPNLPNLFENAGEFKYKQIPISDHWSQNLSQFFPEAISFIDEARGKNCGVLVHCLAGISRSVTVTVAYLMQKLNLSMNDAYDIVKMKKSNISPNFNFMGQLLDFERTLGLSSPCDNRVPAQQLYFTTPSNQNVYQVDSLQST
# Chain of Voltage-gated potassium channel subunit beta-2 (Rattus norvegicus) (P62483 whole entry, looked up): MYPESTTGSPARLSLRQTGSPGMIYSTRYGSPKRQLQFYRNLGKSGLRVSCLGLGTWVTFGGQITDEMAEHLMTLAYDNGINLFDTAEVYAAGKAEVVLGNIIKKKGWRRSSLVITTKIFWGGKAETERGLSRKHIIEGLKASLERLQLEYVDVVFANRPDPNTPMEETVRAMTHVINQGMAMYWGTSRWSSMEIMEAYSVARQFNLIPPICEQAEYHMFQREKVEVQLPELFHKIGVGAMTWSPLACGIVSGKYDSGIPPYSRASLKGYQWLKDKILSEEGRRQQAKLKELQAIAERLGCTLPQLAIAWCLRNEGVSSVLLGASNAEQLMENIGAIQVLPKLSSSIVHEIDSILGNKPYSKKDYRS
SMILES,cell count [1],inhibition [1],inhibition of aggregation [2],nuclei count [2],inhibition [3],nuclei count [3],"z-score [4, 13]","z-score [4, 14]","z-score [4, 15]",inhibition [5],fluorescence slope [6],NADPH fluorescence slope [7],slope [8],outcome [9],inhibition [10],inhibition [11],inhibition [12]
CN1CCCN=C1COC(=O)C(O)(c1ccccc1)C1CCCCC1 (configuration not stated),703,-0.1% (inactive),15.9% (inactive),107%,-113% (inactive),127%,-0.149,-0.804,0.222,3.45% (inactive),-0.497 (inactive),-1.3e-05 (inactive),0.00478 (inactive),inactive,-8.88% (inactive),19.2% (inactive),50.5% (active)
CC1(C)Cc2c(sc3c2C2=NCCN2C=N3)CS1,632,-2.6% (inactive),-1.3% (inactive),109%,-26.4% (inactive),138%,1.38,0.227,-1.08,11.3% (inactive),-0.487 (inactive),-0.000119 (inactive),0.00445 (inactive),inactive,-8.31% (inactive),0.61% (inactive),4.84% (inactive)
COc1cc([C@@H]2[C@H]3CN(C)CC=C3C(C#N)=C(N)C2(C#N)C#N)cc2c1OCO2,394,-2.2% (inactive),31.8% (inactive),111%,-39.2% (inactive),109%,0.739,-0.834,0.31,57.9% (inactive),-0.309 (inactive),9.9e-07 (inactive),0.00454 (inactive),inactive,38% (inactive),4.57% (inactive),19.8% (inactive)
CCCC(=O)Nc1ncnc2c1ncn2[C@@H]1O[C@@H]2COP(=O)(O)O[C@H]2[C@H]1OC(=O)CCC,447,15.4% (inactive),14.3% (inactive),96.1%,-67.8% (inactive),127%,0.217,0.395,0.177,21.2% (inactive),-0.511 (inactive),-7.6e-06 (inactive),0.00504 (inactive),inactive,29.3% (inactive),18.6% (inactive),40.7% (inactive)
CN1C(C(=O)Nc2ccccn2)=C(O)c2ccccc2S1(=O)=O,593 and 424,-2.6% (inactive) and -16.7% (inactive),-13.6% (inactive),111%,-30.1% (inactive) and -244% (inactive),112% and 218%,0.668 and -0.761,0.887 and -0.948,-0.364 and 0.452,11.3% (inactive) and 2.71% (inactive),-0.457 (inactive) and -0.395 (inactive),1.6e-05 (inactive) and -1.1e-05 (inactive),0.00561 (inactive) and 0.00377 (inactive),inactive,7.21% (inactive) and 26% (inactive) and -1.23% (inactive),-0.169% (inactive),-2.96% (inactive)
O=C(O)c1cccnc1Nc1cccc(C(F)(F)F)c1,579,-0.7% (inactive),7.2% (inactive),55.6%,-109% (inactive),125%,-1.55,-0.913,0.921,3.59% (inactive),-0.507 (inactive),-5.7e-05 (inactive),0.00519 (inactive),inactive,0.869% (inactive) and -7.21% (inactive),17.3% (inactive),24.1% (inactive)
O=C(COc1ccccc1)Nc1ccc(-c2nnc(-c3ccco3)o2)cc1,458,-4.3% (inactive),7.5% (inactive),101%,-252% (inactive),102%,-2.58,1.43,-0.658,3.97% (inactive),-0.499 (inactive),-2.1e-05 (inactive),0.00796 (inactive),inactive,-15.4% (inactive),-55.4% (inactive),-103% (inactive)
N[C@@H](C(=O)N[C@@H]1C(=O)N2C(C(=O)O)=C(Cl)CS[C@H]12)c1ccccc1,693,-2% (inactive),-5.3% (inactive),113%,-84.8% (inactive),122%,-0.332,-0.293,-0.889,7.39% (inactive),-0.441 (inactive),-5.1e-05 (inactive),0.00559 (inactive),inactive,21.4% (inactive),12.2% (inactive),28.5% (inactive)
CN1CCCN(C(c2ccccc2)c2ccc(Cl)cc2)CC1 (configuration not stated),564,5.7% (inactive),-11.5% (inactive),103%,-6.3% (inactive),120%,0.561,-0.226,0.2,-5.24% (inactive),-0.519 (inactive),-1.7e-06 (inactive),0.00369 (inactive),inactive,43% (inactive),-26.9% (inactive),68.6% (active)
Cc1nc2sccn2c(=O)c1CCN1CCC(=C(c2ccc(F)cc2)c2ccc(F)cc2)CC1,597,-5.2% (inactive),4% (inactive),104%,-80.7% (inactive),112%,0.864,0.124,-0.385,27.9% (inactive),-0.459 (inactive),-4.2e-05 (inactive),0.0045 (inactive),inactive; toxic,29.2% (inactive) and 168% (active),12% (inactive),-6.25% (inactive)
CC1(C)Cc2c(C#N)c(SCCC#N)nc(N3CCOCC3)c2CS1,632,-13% (inactive),-5.8% (inactive),106%,-104% (inactive),132%,0.7,-1.52,-1.34,28.6% (inactive),-0.343 (inactive),-8.5e-06 (inactive),0.0053 (inactive),inactive,-1.16% (inactive),15.2% (inactive),18.7% (inactive)

# Source: PubChem BioAssay
